# Laboratory results as given in PubChem BioAssay (NCATS).
# Results filed as inconclusive are left out. Where a call stands in place of a potency, no number is given. Activity calls are given as the source filed them. Unless noted, the call rests on the fitted dose curve; in most records, active means well fitted inhibition curve with a large enough effect; inconclusive means small, poorly fitted or top-dose-only effect; inactive means flat fitted curve, though single readings scatter.
# How the values were obtained:
# [1] = qHTS drug screen for cell cycle checkpoint inhibitors in PARPi-resistant BRCA-mutant ovarian cancer cell lines. (AID 1963452; calls by dose curve); details: PEO1/OlaR viability, CellTiter-Glo luminescence, 96 h, stronger effect = lower value
# In short: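 PEO1, PEO4 and PEO1/OlaR ovarian cancer cells, 600 per well, exposed 96 h at 37C to a dilution series. Viability read by CellTiter-Glo luminescence, normalized to DMSO and empty wells; activity summarized as Z-AUC.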
# [2] = qHTS profiling for inhibitors of Plasmodium falciparum proliferation (AID 504749); further: nearly all actives have a fitted effect of over 60% in size; further: potency means the concentration at half of the fitted maximal effect; details: P. falciparum in erythrocytes, SYBR Green DNA, 72 h
# In short: (§1)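 In a 72 h erythrocytic culture (37 C, humidified, 5% CO2) at 2.5% hematocrit and 0.3% starting parasitemia, compounds were tested; SYBR Green I in detergent lysis buffer stained parasite DNA overnight.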
# [3] = tested on: 3D7; assay: as above; details: P. falciparum in erythrocytes, SYBR Green DNA, 72 h; series mostly up to 28.7 µM
# In short: as §1
# [4] = tested on: 7G8; assay: as above; details: P. falciparum in erythrocytes, SYBR Green DNA, 72 h; series mostly up to 28.7 µM
# In short: as §1
# [5] = tested on: AA1029; assay: as above; details: P. falciparum in erythrocytes, SYBR Green DNA, 72 h; series mostly up to 28.7 µM
# In short: as §1
# [6] = tested on: AS120; assay: as above; details: P. falciparum in erythrocytes, SYBR Green DNA, 72 h; series mostly up to 28.7 µM
# In short: as §1
# [7] = tested on: ATS189; assay: as above; details: P. falciparum in erythrocytes, SYBR Green DNA, 72 h; series mostly up to 28.7 µM
# In short: as §1
# [8] = tested on: ATS95; assay: as above; details: P. falciparum in erythrocytes, SYBR Green DNA, 72 h; series mostly up to 28.7 µM
# In short: as §1
# [9] = tested on: C2A; assay: as above; details: P. falciparum in erythrocytes, SYBR Green DNA, 72 h; series mostly up to 28.7 µM
# In short: as §1
# [10] = tested on: CP185; assay: as above; details: P. falciparum in erythrocytes, SYBR Green DNA, 72 h; series mostly up to 28.7 µM
# In short: as §1
# [11] = tested on: CP191; assay: as above; details: P. falciparum in erythrocytes, SYBR Green DNA, 72 h; series mostly up to 28.7 µM
# In short: as §1
# [12] = tested on: CP192; assay: as above; details: P. falciparum in erythrocytes, SYBR Green DNA, 72 h; series mostly up to 28.7 µM
# In short: as §1
# [13] = tested on: CP194; assay: as above; details: P. falciparum in erythrocytes, SYBR Green DNA, 72 h; series mostly up to 28.7 µM
# In short: as §1
# [14] = measured here: PEO1 parental Z-AUC
# [15] = at 28.7 µM (top of the series), parasite line A
# [16] = at 28.7 µM (top of the series), parasite line B
Compound,Z-AUC [1],"Z-AUC [1, 14]",Z-AUC ([1]; measured here: PEO4 Z-AUC),Potency ([2]; parasite line A),Potency ([2]; parasite line B),Potency [3],Potency [4],Potency [5],Potency [6],Potency [7],Potency [8],Potency [9],Potency [10],Potency [11],Potency [12],Potency [13],"activity, negative = inhibition ([2]; at 12.8 µM (top of the series), parasite line A)","activity, negative = inhibition ([2]; at 12.8 µM (top of the series), parasite line B)","activity, negative = inhibition [2, 15]","activity, negative = inhibition [2, 16]"
COc1cc(NS(C)(=O)=O)ccc1Nc1c2ccccc2nc2ccccc12,-0.779 (inactive),-1.77,-0.818,2 µM (active),3.16 µM (active),2 µM (active),1.26 µM (active),3.55 µM (active),2.24 µM (active),3.98 µM (active),3.55 µM (active),1.78 µM (active),4.47 µM (active),0.794 µM (active),5.36 µM (active),4.78 µM (active),–,–,–,–
CC(=O)OCC(=O)[C@@]1(O)CC[C@H]2[C@@H]3CCC4=CC(=O)C=C[C@]4(C)[C@H]3[C@@H](O)C[C@@]21C,-0.27 (inactive),1.1,0.219,–,–,–,–,–,–,–,–,–,–,–,–,–,–,–,–,–
CCCCOc1ccc(C(=O)CCN2CCCCC2)cc1,–,–,–,–,–,inactive,inactive,inactive,inactive,inactive,inactive,inactive,inactive,inactive,inactive,inactive,2.86% (inactive),-20.7% (inactive),–,–
O=S1(=O)c2cccc3cccc(c23)N1CCCN1CCN(c2ccc(F)cc2)CC1,–,–,–,–,–,inactive,12.6 µM (active),inactive,inactive,inactive,inactive,inactive,inactive,inactive,inactive,inactive,–,–,7.63% (inactive),-0.586% (inactive)
C[C@]12CCC(=O)C=C1[C@@H]1C[C@@H]1[C@H]1[C@@H]3[C@@H]4C[C@@H]4[C@@]4(CCC(=O)O4)[C@@]3(C)CC[C@@H]12,1.29 (inactive),0.636,1.11,–,–,–,–,–,–,–,–,–,–,–,–,–,–,–,–,–
C[C@]12CC[C@@H]3c4ccc(O)cc4CC[C@H]3[C@@H]1CC[C@@H]2O,0.573 (inactive),0.0962,0.419,–,–,inactive,inactive,inactive,inactive,inactive,inactive,inactive,inactive,inactive,inactive,inactive,–,–,14.2% (inactive),10.8% (inactive)
O=C(O)CNC(=O)c1ccccc1,–,–,–,–,–,inactive,inactive,inactive,inactive,inactive,inactive,inactive,inactive,inactive,inactive,inactive,–,–,-0.717% (inactive),10.3% (inactive)
CN=C(NC#N)NCCSCc1csc(N=C(N)N)n1,–,–,–,–,–,inactive,inactive,inactive,inactive,inactive,inactive,inactive,inactive,inactive,inactive,inactive,–,–,2.51% (inactive),-0.371% (inactive)
